According to article PMC5540273 (PLoS ONE, 2017):
Values joined by “and” are separate entries in the source; they are usually repeats but may differ in a detail not shown here. Equal entries are not always repeated. Where two headings read alike, the source gives them in different places.

Legend:
Settings in all cases: concentration: 1 μM, replicates: in singlicate, n = 1
SRPK3 = tested on: SRPK3
STK16 = tested on: STK16
STK33 = tested on: STK33
STK35 = tested on: STK35
STK36 = tested on: STK36
STK39 = tested on: STK39
SYK = tested on: SYK
SgK110 = tested on: SgK110
TAK1 = tested on: T1, TAK1
T1 construct: gene MAP3K7

TAOK1 = tested on: TAOK1
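Further: KINOMEscan kinase panel screen.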

Row | SMILES | %Inh (SRPK3) | %Inh (STK16) | %Inh (STK33) | %Inh (STK35) | %Inh (STK36) | %Inh (STK39) | %Inh (SYK) | %Inh (SgK110) | %Inh (TAK1) | %Inh (TAOK1) | %Inh (SRPK3; 1 µM) | %Inh (STK16; 1 µM) | %Inh (STK33; 1 µM) | %Inh (STK35; 1 µM) | %Inh (STK36; 1 µM) | %Inh (STK39; 1 µM) | %Inh (SYK; 1 µM) | %Inh (SgK110; 1 µM) | %Inh (TAK1; 1 µM) | %Inh (TAOK1; 1 µM)
1 | O=C(c1ccc(-c2cc(-c3c[nH]nc3-c3ccccn3)ccn2)cc1)N1CCOCC1 [GW812171] | 4% | 0% | 0% | 0% | 2% | 18% | 0% | 32% | 10% | 0% | – | – | – | – | – | – | – | – | – | –
2 | CC(=O)Nc1ccc(COc2ccc(Nc3ccnc4cc(-c5ccccn5)ccc34)cc2)cc1.Cl [GW440148] | 0% | 23% | 0% | 0% | 0% | 13% | 0% | 0% | 0% | 0% | – | – | – | – | – | – | – | – | – | –
3 | O=c1cc(N2CCOCC2)nc2n(Cc3cccc4ccccc34)ccn12 [GSK2333389] | 0% | 0% | 0% | 2% | 0% | 0% | 2% | 0% | 0% | 0% | – | – | – | – | – | – | – | – | – | –
4 | Cl.Cl.Cl.Fc1ccc(-c2ncn(C3CCNCC3)c2-c2ccnc(Nc3ccccc3)n2)cc1 [SB-238039] | – | – | – | – | – | – | – | – | – | – | 11% and 26% | 5% and 0% | 0% and 12% | 2% and 0% | 97.9% and 93% | 18% and 0% | 8% and 3% | 35% and 0% | 24% and 46% | 88% and 57%
